Assay results from PubChem BioAssay AID1159580 (chemical genetic matrix, 2015).
Out of some 5,500 compounds screened, about 2,000 (36%) were called active. About 18% were inconclusive and are not listed. Rule as the data show it: active = normalized growth mostly below about 0.91 (no sharp cut-off); inconclusive = no clear call, values can overlap the other calls; inactive = mostly above about 0.92. This is one part of the list.

Assay: chemical genetic growth profiling, strain panel (AID 1159580);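 also: tested at 20 µM; growth read once vehicle control cultures reached saturation at 30 °C; 1 = growth at the plate median or of vehicle wells; lower values mean less growth of the strain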
Conditions: growth OD

Measured: normalized growth

COc1cc(OC)c2c(c1Cl)OC1(C2=O)C(O)=CC(=O)CC1C (stereo unspecified)
inactive: S. cerevisiae deletion strains, locus YJR075W, strain HOC1, active compounds read low 1.02 | S. cerevisiae deletion strains, locus YKL009W, strain mrt4, active compounds read low 1.01 | S. cerevisiae deletion strains, locus YKL068W, active compounds read low 0.991 | S. cerevisiae deletion strains, locus YKL085W, strain MDH1 (second series), active compounds read low 1.01 | S. cerevisiae deletion strains, locus YKL085W, strain MDH1, active compounds read low 1.01 | S. cerevisiae deletion strains, locus YKL160W, strain elf1, active compounds read low 1.01 | S. cerevisiae deletion strains, locus YKR001C, strain vps1, active compounds read low 1.03 | S. cerevisiae deletion strains, locus YKR026C, strain gcn3, active compounds read low 1.01 | S. cerevisiae deletion strains, locus YKR091W, strain srl3, active compounds read low 1.01 | S. cerevisiae deletion strains, locus YLL001W, strain dnm1, active compounds read low 1 | S. cerevisiae deletion strains, locus YLL026W, active compounds read low 1.01 | S. cerevisiae deletion strains, locus YLL041C, strain sdh2, active compounds read low 1.01 | S. cerevisiae deletion strains, locus YLR027C, strain aat2, active compounds read low 1.03 | S. cerevisiae deletion strains, locus YLR039C, strain RIC1, active compounds read low 1.08 | S. cerevisiae deletion strains, locus YLR058C, strain SHM2, active compounds read low 1.03 | S. cerevisiae deletion strains, locus YLR102C, strain apc9, active compounds read low 0.991 | S. cerevisiae deletion strains, locus YLR113W, strain HOG1, active compounds read low 1.04 | S. cerevisiae deletion strains, locus YLR221C, strain rsa3, active compounds read low 1.02 | S. cerevisiae deletion strains, locus YLR258W, strain gsy2, active compounds read low 1 | S. cerevisiae deletion strains, locus YLR262C, strain YPT6 (second series), active compounds read low 1.02 | S. cerevisiae deletion strains, locus YLR262C, strain YPT6, active compounds read low 1.06 | S. cerevisiae deletion strains, locus YLR268W, strain sec22, active compounds read low 1.02 | S. cerevisiae deletion strains, locus YLR320W, strain mms22, active compounds read low 1.02 | S. cerevisiae deletion strains, locus YLR342W, strain FKS1 (second series), active compounds read low 1.06 | S. cerevisiae deletion strains, locus YLR342W, strain FKS1, active compounds read low 1.01 | S. cerevisiae deletion strains, locus YLR357W, strain rsc2, active compounds read low 1.02 | S. cerevisiae deletion strains, locus YLR370C, strain arc18, active compounds read low 1.01 | S. cerevisiae deletion strains, locus YLR371W, strain rom2, active compounds read low 1 | S. cerevisiae deletion strains, locus YLR384C, strain iki3, active compounds read low 1.01 | S. cerevisiae deletion strains, locus YLR418C, strain cdc73, active compounds read low 0.992 | S. cerevisiae deletion strains, locus YML016C, strain PPZ1, active compounds read low 1.03 | S. cerevisiae deletion strains, locus YML032C, strain rad52, active compounds read low 1 | S. cerevisiae deletion strains, locus YML120C, strain ndi1, active compounds read low 1.01 | S. cerevisiae deletion strains, locus YML124C, strain tub3, active compounds read low 0.991 | S. cerevisiae deletion strains, locus YMR058W, strain fet3, active compounds read low 1.01 | S. cerevisiae deletion strains, locus YMR078C, strain ctf18, active compounds read low 0.98 | S. cerevisiae deletion strains, locus YMR125W, strain sto1, active compounds read low 1.01 | S. cerevisiae deletion strains, locus YMR129W, active compounds read low 1.01 | S. cerevisiae deletion strains, locus YMR205C, strain PFK2, active compounds read low 1.02 | S. cerevisiae deletion strains, locus YMR223W, strain ubp8, active compounds read low 1.01 | S. cerevisiae deletion strains, locus YMR231W, strain pep5, active compounds read low 0.995 | S. cerevisiae deletion strains, locus YMR307W, strain GAS1, active compounds read low 1.04 | S. cerevisiae deletion strains, locus YNL067W, strain RPL9B, active compounds read low 1.01 | S. cerevisiae deletion strains, locus YNL071W, strain lat1, active compounds read low 1.01 | S. cerevisiae deletion strains, locus YNL128W, strain TEP1, active compounds read low 1.03 | S. cerevisiae deletion strains, locus YNL183C, strain NPR1, active compounds read low 0.932 | S. cerevisiae deletion strains, locus YNL209W, strain ssb2, active compounds read low 1.03 | S. cerevisiae deletion strains, locus YNL233W, strain BNI4, active compounds read low 1.02 | S. cerevisiae deletion strains, locus YNL248C, strain rpa49, active compounds read low 1.01 | S. cerevisiae deletion strains, locus YNL250W, strain rad50, active compounds read low 0.992 | S. cerevisiae deletion strains, locus YNL271C, strain bni1, active compounds read low 0.984 | S. cerevisiae deletion strains, locus YNL298W, strain CLA4, active compounds read low 1.01 | S. cerevisiae deletion strains, locus YNL307C, strain MCK1, active compounds read low 0.993 | S. cerevisiae deletion strains, locus YNL322C, strain KRE1 (second series), active compounds read low 1.01 | S. cerevisiae deletion strains, locus YNL322C, strain KRE1, active compounds read low 1.02 | S. cerevisiae deletion strains, locus YNR049C, strain mso1, active compounds read low 1 | S. cerevisiae deletion strains, locus YNR052C, strain pop2, active compounds read low 0.969 | S. cerevisiae deletion strains, locus YOL006C, strain TOP1, active compounds read low 1.2 | S. cerevisiae deletion strains, locus YOL012C, strain htz1 1.12 | S. cerevisiae deletion strains, locus YOL147C, strain pex11, active compounds read low 1 | S. cerevisiae deletion strains, locus YOR001W, strain rrp6, active compounds read low 1.01 | S. cerevisiae deletion strains, locus YOR061W, strain CKA2, active compounds read low 1.04 | S. cerevisiae deletion strains, locus YOR069W, strain VPS5, active compounds read low 1.02 | S. cerevisiae deletion strains, locus YOR070C, strain gyp1, active compounds read low 1.02 | S. cerevisiae deletion strains, locus YOR080W, strain dia2, active compounds read low 1.01 | S. cerevisiae deletion strains, locus YOR083W, strain WHI5, active compounds read low 1.01 | S. cerevisiae deletion strains, locus YOR106W, strain vam3, active compounds read low 1.02 | S. cerevisiae deletion strains, locus YOR136W, strain idh2, active compounds read low 1 | S. cerevisiae deletion strains, locus YOR144C, strain elg1, active compounds read low 0.996 | S. cerevisiae deletion strains, locus YOR184W, strain ser1, active compounds read low 1.04 | S. cerevisiae deletion strains, locus YOR231W, strain MKK1, active compounds read low 0.978 | S. cerevisiae deletion strains, locus YOR265W, strain rbl2, active compounds read low 1 | S. cerevisiae deletion strains, locus YOR270C, strain vph1, active compounds read low 1.05 | S. cerevisiae deletion strains, locus YOR290C, strain snf2, active compounds read low 1.02 | S. cerevisiae deletion strains, locus YOR316C, strain cot1, active compounds read low 0.992 | S. cerevisiae deletion strains, locus YPL051W, strain arl3, active compounds read low 0.999 | S. cerevisiae deletion strains, locus YPL078C, strain atp4, active compounds read low 1.01 | S. cerevisiae deletion strains, locus YPL106C, strain sse1, active compounds read low 1 | S. cerevisiae deletion strains, locus YPL240C, strain hsp82, active compounds read low 1 | S. cerevisiae deletion strains, locus YPL256C, strain CLN2, active compounds read low 0.979 | S. cerevisiae deletion strains, locus YPR119W, strain clb2, active compounds read low 0.986 | S. cerevisiae deletion strains, locus YPR141C, strain kar3, active compounds read low 0.988 | S. cerevisiae deletion strains, locus YPR163C, strain tif3, active compounds read low 0.995 | S. cerevisiae deletion strains, locus YPR167C, strain met16, active compounds read low 0.997 | S. cerevisiae deletion strains, strain wtn01, active compounds read low 1.04 | S. cerevisiae strains, strain wild type, active compounds read low 1.04
